Assay results published in the supplement of paper PMC10646978.
± gives the standard deviation.

Each molecule was assayed on RAW-Dual (murine macrophage reporter line) (assay: NF-kB reporter (SEAP) activity fold change vs agonist alone; higher = enhanced NF-kB activity). Details: modulator concentration 10 µM; agonist: MPLA […].
Method in brief: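 In 384-well plates holding 50 000 RAW-Dual murine macrophage reporter cells per well, compound at 10 μM final was pre-incubated for 1 hour at 37 °C, after which a PRR agonist was added overnight. Supernatant SEAP read with QUANTI-Blue at 620 nm absorbance reported NF-κB, and Lucia luciferase read with QUANTI-Luc luminescence reported IRF. Fold change values come from dividing each reporter signal by the mean of agonist-only control wells on the same plate, averaged over replicate plates with propagated errors.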

Row | Compound | NF-kB reporter
1 | COc1ccc(CCNCc2ccc3ccccc3c2)cc1OC | 0.849 ± 0.08
2 | COc1ccc(CCNCc2cccc3ccccc23)cc1OC | 0.867 ± 0.058
3 | COc1cc2c(c(OC)c1OC)-c1ccc(OC)c(=O)cc1C(NC(C)=O)CC2 (stereo not given) | 2.59 ± 0.15
4 | CN1C(=O)NC(=O)C(=Cc2ccc([N+](=O)[O-])s2)C1=O | 1.05 ± 0.036
5 | CCOC(=O)c1ccccc1-c1ccc(C=C2C(=O)NC(=O)N(c3cccc(C)c3)C2=O)o1 | 0.881 ± 0.069
6 | CC[C@@H](C(N)=O)N1CCCC1=O | 0.993 ± 0.056
7 | CC(=O)OC1CN2CCC1CC2.Cl (stereo not given) | 0.971 ± 0.061
8 | COc1ccc(CCNCc2ccc(OC)c(OC)c2OC)cc1OC | 0.942 ± 0.052
9 | CC1=C(O)C(=O)C=C2C1=CC=C1C2(C)CCC2(C)C3CC(C)(C(=O)O)CCC3(C)CCC12C (stereo not given) | 0.0885 ± 0.0089
10 | CN1C2CCC1CC(OC(=O)[C@H](CO)c1ccccc1)C2 (stereo not given in full) | 0.984 ± 0.031
11 | COc1cc(OC)c(OC)cc1C=O | 1.02 ± 0.067
12 | C[C@@H]1CC[C@H]2[C@@H](C)C(=O)O[C@@H]3O[C@@]4(C)CC[C@@H]1[C@]32OO4 | 1.11 ± 0.11
13 | CC(=O)OC1CCC2(C)C(=CCC3C4CCC(=O)C4(C)CCC32)C1 (stereo not given) | 0.863 ± 0.092
14 | CC12CCC3C(CC=C4CC(O)CCC43C)C1CC(=Cc1cccc(F)c1)C2=O (stereo not given) | 1.05 ± 0.083
15 | COc1ccc(CNCCc2c[nH]c3ccccc23)c(OC)c1C | 2.6 ± 0.15
16 | O=[N+]([O-])Nc1ccc(Br)cn1 | 0.983 ± 0.048
17 | CN1C(=O)NC(=O)C(=Cc2ccc([N+](=O)[O-])o2)C1=O | 1 ± 0.12
18 | C1CCc2nnnn2CC1 [Prestw-162] | 1.03 ± 0.1
19 | CC(C)(C)NCC(O)c1cc(Cl)c(N)c(Cl)c1 (stereo not given) [Prestw-345] | 1.29 ± 0.044
20 | NNC(=O)c1ccccc1 | 1.02 ± 0.022
